{"source": "PubChem BioAssay (Tox21)", "note": "Results filed as inconclusive are left out. Unmarked numbers belong to inactive results. Calls of active or inactive are those of the source. Calls come from the whole dose curve; as a rule, active = well fitted inhibition curve with a large enough effect in the repeat runs; inconclusive = weak or mixed curves; inactive = flat fitted curve, though single readings scatter. % is set by controls: 0 for no effect and ±100 for the full control effect; potency is the fitted concentration of half-maximal effect."}
{"biological_target": "Voltage-gated inwardly rectifying potassium channel KCNH2 (Homo sapiens) (UniProt Q12809)", "sequence (Q12809 whole entry, looked up)": "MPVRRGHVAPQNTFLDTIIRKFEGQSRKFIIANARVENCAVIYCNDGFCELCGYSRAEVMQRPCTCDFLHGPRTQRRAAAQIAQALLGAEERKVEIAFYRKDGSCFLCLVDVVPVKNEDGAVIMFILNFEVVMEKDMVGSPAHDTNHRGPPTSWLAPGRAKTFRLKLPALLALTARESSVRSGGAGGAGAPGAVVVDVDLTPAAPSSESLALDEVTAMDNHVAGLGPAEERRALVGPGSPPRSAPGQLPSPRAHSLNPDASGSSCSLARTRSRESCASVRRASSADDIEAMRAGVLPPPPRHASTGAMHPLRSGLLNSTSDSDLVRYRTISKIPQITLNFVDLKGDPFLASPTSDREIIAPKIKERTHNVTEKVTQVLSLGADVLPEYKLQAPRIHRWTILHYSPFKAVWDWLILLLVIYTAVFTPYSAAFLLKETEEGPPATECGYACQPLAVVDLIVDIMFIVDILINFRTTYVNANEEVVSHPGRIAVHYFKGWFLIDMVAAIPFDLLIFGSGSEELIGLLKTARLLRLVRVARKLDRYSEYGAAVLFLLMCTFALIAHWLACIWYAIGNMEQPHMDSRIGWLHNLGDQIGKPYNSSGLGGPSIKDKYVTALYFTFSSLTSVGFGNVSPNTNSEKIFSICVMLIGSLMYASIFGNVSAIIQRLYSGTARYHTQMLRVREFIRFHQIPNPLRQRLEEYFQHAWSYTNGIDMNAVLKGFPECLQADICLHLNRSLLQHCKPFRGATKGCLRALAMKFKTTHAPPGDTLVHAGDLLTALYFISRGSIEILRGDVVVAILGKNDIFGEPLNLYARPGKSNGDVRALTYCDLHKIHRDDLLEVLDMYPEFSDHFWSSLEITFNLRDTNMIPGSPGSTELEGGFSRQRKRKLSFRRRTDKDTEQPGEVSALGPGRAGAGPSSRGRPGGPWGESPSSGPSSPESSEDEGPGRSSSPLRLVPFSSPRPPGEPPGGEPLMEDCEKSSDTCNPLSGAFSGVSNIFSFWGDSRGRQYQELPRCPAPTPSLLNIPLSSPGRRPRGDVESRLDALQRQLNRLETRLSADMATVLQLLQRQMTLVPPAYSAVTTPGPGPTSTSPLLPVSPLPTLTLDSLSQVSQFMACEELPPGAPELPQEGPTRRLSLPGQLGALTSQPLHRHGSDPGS", "assay": "Human Ether-a-go-go-Related Gene (hERG) channel small molecule antagonists: fluorescence cell-based qHTS assay (AID 1671200); note: nearly all actives have a fitted effect of over 50% in size;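 for activity change, negative = inhibition: hERG-expressing U2OS cells given a thallium stimulus after FluxOR II dye loading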", "conditions": "hERG-U2OS cells, FluxOR thallium flux fluorescence; series mostly up to 76.8 µM; activity change, negative = inhibition: at the top concentration", "procedure,_shortened": "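Channel function was assessed by thallium flux. Cells seeded the previous day and kept at 37 C took up FluxOR II dye over 1 h in the dark at room temperature, then sat another 10 min before stimulation.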"}
{"smiles": "CCCCOC(=O)CC", "activity change, negative = inhibition": "8.72%"}
{"smiles": "O=C(O)c1cc(-c2ccc(F)cc2F)ccc1O", "activity change, negative = inhibition": "4.9% [at 35.3 µM]"}
{"smiles": "c1ccc(C(O[C@@H]2CCCN(CCc3ccc4c(c3)OCO4)C2)c2ccccc2)cc1", "Potency": "0.977 µM (active)"}
{"smiles": "CCO[C@@H]1O[C@H](C(COCc2ccccc2)OCc2ccccc2)[C@H](OCc2ccccc2)[C@H]1O", "note": "(stereo partly drawn)", "activity change, negative = inhibition": "-23.1% [at 35.3 µM]"}
{"smiles": "Cc1cc(-n2nc3ccc(Cl)cc3n2)c(O)c(C(C)(C)C)c1", "activity change, negative = inhibition": "-2.25% [at 35.3 µM]"}
{"smiles": "COc1c(C)c2c(c(O)c1C/C=C(\\C)CCC(=O)OCCN1CCOCC1)C(=O)OC2", "activity change, negative = inhibition": "1.27% [at 35.3 µM]"}
{"smiles": "CC1(C)CCC[C@]2(C)[C@H]3CCO[C@]3(C)CC[C@@H]12", "activity change, negative = inhibition": "-22.1%"}
{"smiles": "CN(C)Cc1ccccc1O", "activity change, negative = inhibition": "1.18%"}
{"smiles": "CCCCC(CC)COC(=O)CCCCC(=O)OCc1ccccc1", "note": "(stereo not drawn)", "activity change, negative = inhibition": "2.82%"}
{"smiles": "COc1cc(/C=C/c2ccccc2)oc(=O)c1", "activity change, negative = inhibition": "-18.1%"}
{"smiles": "Cc1cc(C(C#N)c2ccc(Cl)cc2)c(Cl)cc1NC(=O)c1cc(I)cc(I)c1O", "note": "(stereo not drawn)", "activity change, negative = inhibition": "0.976% [at 35.3 µM]"}
{"smiles": "CCCCCC(C)OC(=O)COc1ccc(Cl)c2cccnc12", "note": "(stereo not drawn)", "Potency": "9.77 µM (active)"}
{"smiles": "CCCCC(CC)CN1CN(CC(CC)CCCC)CC(C)(N)C1", "note": "(stereo not drawn)", "Potency": "2.68 µM (active)"}
{"smiles": "O=C(O)c1cc(=O)c2ccccc2o1", "activity change, negative = inhibition": "0.0936% [at 35.3 µM]"}
{"smiles": "CC1=Nc2ccccc2C1(C)C", "activity change, negative = inhibition": "-19.4%"}
{"smiles": "S=c1nccc[nH]1", "activity change, negative = inhibition": "-22.7%"}
{"smiles": "Clc1sc(Cl)c(Cl)c1Cl", "activity change, negative = inhibition": "-3.01%"}
{"smiles": "Cc1ccc(O)c(N)c1", "activity change, negative = inhibition": "-1.05%"}
{"smiles": "S=C([S-])NCCNC(=S)[S-].S=C([S-])NCCNC(=S)[S-].[Mn+2].[Zn+2]", "activity change, negative = inhibition": "0.182% [at 35.3 µM]"}
{"smiles": "[Cu+]", "activity change, negative = inhibition": "-0.538%"}
{"smiles": "COC(=O)Nc1nc2ccc(C(=O)c3ccccc3)cc2[nH]1", "activity change, negative = inhibition": "-8.19% [at 35.3 µM]"}
{"smiles": "c1ccsc1", "activity change, negative = inhibition": "0.747%"}
{"smiles": "CC[C@H](C)COC(=O)/C=C/c1ccc(N=Cc2ccc(OC)cc2)cc1", "Potency": "43.6 µM (active)"}
{"smiles": "CCCCCCCC/C=C\\CCCCCCCCN", "activity change, negative = inhibition": "-22.5% [at 35.3 µM]"}
{"smiles": "ClCCl", "activity change, negative = inhibition": "-5.3%"}
{"smiles": "CC(=O)CC(=O)Nc1ccc(S(=O)(=O)O)cc1", "activity change, negative = inhibition": "-0.602%"}
{"smiles": "COc1ccc2c(c1)c(CC(=O)OC/C=C(\\C)CC/C=C(\\C)CCC=C(C)C)c(C)n2C(=O)c1ccc(Cl)cc1", "activity change, negative = inhibition": "0.208% [at 35.3 µM]"}
{"smiles": "CCCCCCCCCCC[C@@H](C[C@@H]1OC(=O)[C@H]1CCCCCC)OC(=O)[C@H](CC(C)C)NC=O", "activity change, negative = inhibition": "-0.115% [at 35.3 µM]"}
{"smiles": "O=c1oc2cc(O)ccc2c2oc3cc(O)ccc3c12", "activity change, negative = inhibition": "-9.81%"}
{"smiles": "CCC(C)n1ncn(-c2ccc(N3CCN(c4ccc(OC[C@H]5CO[C@](Cn6cncn6)(c6ccc(Cl)cc6Cl)O5)cc4)CC3)cc2)c1=O", "note": "(stereo partly drawn)", "activity change, negative = inhibition": "-10.1% [at 35.3 µM]"}
{"smiles": "COC(=O)c1ccccc1C", "activity change, negative = inhibition": "-0.393%"}
{"smiles": "C=CC(=O)OCCOC(=O)C=C", "activity change, negative = inhibition": "3.64%"}
{"smiles": "CCN(CC)c1ccc2c(-c3ccc(S(=O)(=O)O)cc3S(=O)(=O)[O-])c3ccc(=[N+](CC)CC)cc-3oc2c1", "activity change, negative = inhibition": "10.6%"}
{"smiles": "C#C[C@]1(OC(C)=O)CC[C@H]2[C@@H]3CCC4=C/C(=N/O)CC[C@@H]4[C@H]3CC[C@@]21CC", "activity change, negative = inhibition": "-21.9% [at 35.3 µM]"}
{"smiles": "Cc1cccc2cccnc12", "activity change, negative = inhibition": "0.301%"}
{"smiles": "CN(C)[C@@H](CCOc1cccc2ccccc12)c1ccccc1", "Potency": "6.01 µM (active)"}
{"smiles": "CC(C)(C)NSc1nc2ccccc2s1", "activity change, negative = inhibition": "1.71%"}
{"smiles": "COc1cc(C)ccc1O", "activity change, negative = inhibition": "5.43%"}
